System: thyroid hormone receptor (endogenous TRα and TRβ)
Parameters: species or system GH3-TRE-Luc (rat pituitary); GH3-TRE-Luc luciferase reporter, antagonist mode against 1 nM T3, loss of signal, qHTS
Settings: read-out: Average AC50 (uM) GH3-TRE-Antag, antagonist mode, 1 nM T3, no GH3 cytotoxicity hit

OC[C@H]1O[C@@H](n2cnc3c(=S)nc[nH]c32)[C@H](O)[C@@H]1O [Thioinosine]
AC50: 21.8 µM

CCCC(=O)c1cc(O)c(O)cc1O [2',4',5'-Trihydroxybutyrophenone]
AC50: 52.7 µM

OC(CN1CCC(Cc2ccc(F)cc2)CC1)c1ccc(Cl)cc1 (stereo not shown) [Eliprodil]
AC50: 19.5 µM

CCCc1nc2c(C)cc(-c3nc4ccccc4n3C)cc2n1Cc1ccc(-c2ccccc2C(=O)O)cc1 [Telmisartan]
AC50: 31.6 µM

N#CC(c1ccc(Cl)cc1)c1c(Cl)cc(-n2ncc(=O)[nH]c2=O)cc1Cl (stereo not shown) [Diclazuril]
AC50: 4.7 µM

Nc1nc(N)c2nc(-c3ccccc3)c(N)nc2n1 [Triamterene]
AC50: 39.2 µM

O=C(c1ccccc1)C1CCCCC1 [Cyclohexylphenylketone]
AC50: 69.7 µM

O=C(O)C[C@H](O)C[C@H](O)/C=C/c1c(C2CC2)nc2ccccc2c1-c1ccc(F)cc1 [Pitavastatin calcium]
AC50: 46.3 µM

CC[N+](CC)(CC)CCOc1ccc(/C=C/c2ccccc2)cc1 [Stilonium iodide]
AC50: 27 µM

Oc1c(Cl)ccc(Cl)c1Cl [2,3,6-Trichlorophenol]
AC50: > 90 µM

CC(Cc1ccc(C(C)(C)C)cc1)CN1C[C@@H](C)O[C@@H](C)C1 (stereo partly drawn) [(2R,6S)-Fenpropimorph]
AC50: 47.3 µM

COc1ccc2nc(NC(=O)Nc3ccccc3)sc2c1 [Frentizole]
AC50: 11.4 µM

CC(C)(C)NC(=O)[C@H]1CC[C@H]2[C@@H]3CC[C@H]4NC(=O)C=C[C@]4(C)[C@H]3CC[C@]12C [Finasteride]
AC50: > 20 µM

Reference: publication PMC6792352, “Limited Chemical Structural Diversity Found to Modulate Thyroid Hormone Receptor in the Tox21 Chemical Library” (Environmental Health Perspectives, 2019)
